From PubChem BioAssay (NCI) come the findings set out here.

Test systems include T-47D breast; BT-549 breast; MDA-MB-435 melanoma; SW-620 colon; MCF7 breast; HCT-116 colon; HCC-2998 colon; KM12 colon.
Holding throughout (assay): NCI-60 one-dose screen, 48 h (100 = growth as untreated, 0 = no growth, -100 = all killed)
What all share (conditions): 10 µM unless noted

This is part of a sample that, as a whole, favours compounds with a hit. Of some 83,000 tested, about 20% had one in any assay.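 Step 1: grow cells in 96-well plates. Step 2: add test compound at a single concentration. Step 3: incubate 48 h. Step 4: record percent growth.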 Unmarked numbers belong to inactive results. The source made the active and inactive calls. How the source made its calls: active means growth percent below 10; inactive means the rest.

Consider `COc1ccc(N2C(=O)/C(=C/C(Cl)=C/c3ccc([N+](=O)[O-])cc3)SC2=S)cc1`, for which the growth was -14.9% (active) with T-47D breast; -4.68% (active) in the assay with BT-549 breast; -14.4% (active) in the assay with MDA-MB-435 melanoma; -13.7% (active) in the assay on SW-620 colon; 10.4% in the assay with MCF7 breast; -60.4% (active) in the assay with HCT-116 colon. Besides, the growth in the assay with HCC-2998 colon is -20.2% (active); in the assay on KM12 colon, -61.5% (active).
Regarding `COC(=O)c1nc(-c2ccccc2)oc1S(=O)(=O)N1CCN(c2ccc(OC)cc2)CC1`, the growth is 59% in the assay on T-47D breast; 76.6% in the assay with BT-549 breast; 77.2% in the assay with MDA-MB-435 melanoma; 41.4% in the assay on SW-620 colon; 45.4% in the assay on MCF7 breast; 60.9% in the assay with HCT-116 colon. The values for the growth in the assay with HCC-2998 colon and in the assay with KM12 colon were 104% and 86.2%, respectively.
Turning to `O=C(Nc1ccc2[nH]ncc2c1)c1csc(Nc2ccccc2)n1`, the growth in the assay on T-47D breast is 37.1%; in the assay with BT-549 breast it was 62%; in the assay with MDA-MB-435 melanoma, -11.9% (active); with SW-620 colon, 21%; in the assay with MCF7 breast it was 14.1%; in the assay on HCT-116 colon it was 35.3%. The figures for the growth with HCC-2998 colon and in the assay on KM12 colon were 62.5% and 27.7%, respectively.
`COc1ccc(-c2csc(NC(=O)CSc3nc(C)cc(=O)[nH]3)n2)cc1`: the growth is 89.2% with T-47D breast; 86.1% with BT-549 breast; 108% with MDA-MB-435 melanoma; 101% in the assay on SW-620 colon; 92.8% in the assay on MCF7 breast; 102% with HCT-116 colon. In addition, the growth in the assay with HCC-2998 colon is 117%; with KM12 colon, 100%.
In the case of `Cc1nn(C)c2ncnc(Nc3ccccc3Br)c12`, the growth in the assay on T-47D breast was 94.8%; in the assay on BT-549 breast, 108%; in the assay with MDA-MB-435 melanoma, 106%; in the assay on SW-620 colon, 106%; with MCF7 breast, 95.6%; in the assay on HCT-116 colon, 110%. For the same compound, the growth in the assay on HCC-2998 colon and with KM12 colon was 108% throughout.
On to `N#Cc1nn(-c2ccccn2)c(N)c1C#N`, for which the growth is 84.1% with T-47D breast; 98.3% in the assay on BT-549 breast; 101% with MDA-MB-435 melanoma; 115% in the assay on SW-620 colon; 99.8% in the assay on MCF7 breast; 87.7% with HCT-116 colon. For the same compound, the growth is 106% in the assay with HCC-2998 colon and 101% in the assay with KM12 colon.
On to `Cc1nc2sc(C(=O)Nc3ccccc3)c(N)c2cc1C(O)c1ccccc1` (stereo not given), for which the growth in the assay on T-47D breast was 54.6%; in the assay on BT-549 breast it was 67.9%; in the assay on MDA-MB-435 melanoma, -18.3% (active); with SW-620 colon it was 24.1%; in the assay with MCF7 breast, 17%; with HCT-116 colon, 11.8%. For the same compound, the results for the growth with HCC-2998 colon and in the assay on KM12 colon were 15.4% and 18.3%, respectively.
As for `CNC(=O)c1cc(Oc2ccc3nc(NC(=O)c4cc(C(F)(F)F)cc(C(F)(F)F)c4)sc3c2)ccn1`, the growth in the assay on T-47D breast was 0.372% (active); with BT-549 breast it was 11.4%; in the assay on MDA-MB-435 melanoma, 12.1%; in the assay on SW-620 colon it was 40.2%; with MCF7 breast it was 9.82% (active); with HCT-116 colon it was 12.4%. Besides, the growth in the assay on HCC-2998 colon was 35.2%; with KM12 colon it was 15.5%.
As to `CN(C)c1ccc(Cc2cc(-c3ccccc3)nn(C/C(=N/O)c3ccccc3)c2=O)cc1`, the growth is 11.8% with T-47D breast; 61.2% with BT-549 breast; 38% with MDA-MB-435 melanoma; 62.1% with SW-620 colon; 29.1% with MCF7 breast; 46% in the assay with HCT-116 colon. Also, the growth is 81.2% with HCC-2998 colon and 31.8% in the assay with KM12 colon.
For the compound `CCc1ccc(Cc2cnc(NC(=O)c3cc(C)oc3C)s2)cc1`, the growth in the assay with T-47D breast was 34.4%; in the assay with BT-549 breast, 44.8%; in the assay with MDA-MB-435 melanoma it was -21.5% (active); in the assay on SW-620 colon, 18.3%; with MCF7 breast, 16.5%; with HCT-116 colon, 20.4%. Besides, the values for the growth with HCC-2998 colon and in the assay on KM12 colon were 58.3% and 22%, respectively.
Take `Cc1ccc(C2=Nc3c(N)nc(N)nc3NC(c3cccc(Nc4ccnc5cc(C(F)(F)F)ccc45)c3)C2)cc1` (stereo not given): the growth in the assay on T-47D breast is 46.9%; with BT-549 breast it was 94%; in the assay with MDA-MB-435 melanoma, -40.1% (active); in the assay on SW-620 colon, 19.1%; in the assay with MCF7 breast, 6.88% (active); in the assay with HCT-116 colon it was 1.85% (active). Also, the growth is 35% in the assay on HCC-2998 colon and 15% with KM12 colon.
In the case of `C#CC#CC#CC#CC#CC#CC#CC#CC[C@@H]1OC[C@H](COC(=O)O[C@@H](C(=O)O[C@H]2C[C@@]3(O)[C@@H](OC(=O)c4ccccc4)[C@@H]4[C@]5(OC(C)=O)CO[C@@H]5C[C@H](O)[C@@]4(C)C(=O)[C@H](OC(C)=O)C(=C2C)C3(C)C)[C@@H](NC(=O)c2ccccc2)c2ccccc2)O1`, the growth was 39.1% in the assay on T-47D breast; 34.6% in the assay with BT-549 breast; -63.1% (active) with MDA-MB-435 melanoma; 28.5% in the assay with SW-620 colon; 18% in the assay with MCF7 breast; 12.5% in the assay with HCT-116 colon. Also, the growth with HCC-2998 colon is 19.7%; with KM12 colon, 9.33% (active).
As for `C#Cc1c(I)n(C2OC(CO[Si](C)(C)C(C)(C)C)C3OC(C)(C)OC32)c(=O)[nH]c1=O` (stereo not given), the growth was -69.3% (active) in the assay on T-47D breast; 98.5% in the assay on BT-549 breast; 81.2% with MDA-MB-435 melanoma; -98.3% (active) in the assay on SW-620 colon; 42.1% in the assay with MCF7 breast; -49.6% (active) in the assay with HCT-116 colon. Further, the figures for the growth in the assay with HCC-2998 colon and with KM12 colon were -75.7% (active) and 105%, respectively.
As for `Cn1ccnc1C(=O)/C=C/c1ccc(C(=O)Nc2c(F)c(F)c(F)c(F)c2F)cc1`, the growth was 9.11% (active) in the assay with T-47D breast; 22.4% in the assay with BT-549 breast; 48.7% in the assay with MDA-MB-435 melanoma; -14.3% (active) with SW-620 colon; 13% in the assay on MCF7 breast; -21.5% (active) in the assay on HCT-116 colon. Also, the growth with HCC-2998 colon was -4.74% (active); with KM12 colon, -58.7% (active).
Turning to `CCOC(=O)CSc1nc2sc3c(c2c(=O)n1-c1ccccc1)CCCCC3`, the growth in the assay on T-47D breast was 94.4%; in the assay with BT-549 breast it was 110%; in the assay on MDA-MB-435 melanoma, 107%; in the assay on SW-620 colon it was 98.1%; in the assay with MCF7 breast, 94.5%; in the assay with HCT-116 colon, 97.3%. The growth in the assay with HCC-2998 colon was 114%; with KM12 colon, 104%.
